Results from PubChem BioAssay (EPA / NIEHS).
Results filed as inconclusive are left out. Activity calls are given as the source filed them. The calls were made as follows: active = hit-call score of the fitted dose curve at least 0.9, where 1 is the maximum; inconclusive = response in the unintended direction; inactive = score below 0.9.

Columns and labels:
[1] = target: Cellular tumor antigen p53 (Homo sapiens) (UniProt P04637); test: TOX21_p53_BLA_p2_ratio: Tox21 HCT-116 p53 Agonism Beta-lactamase Assay, Ratio, Phase 2 (AID 2283592)
Procedure, shortened: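 Ratio endpoint: beta-lactamase cleavage of CCF4-AM, blue (460 nm) over green (530 nm). HCT116 reporter line; 16 h treatment, 37C; substrate 2 h RT.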

[2] = TOX21_p53_BLA_p3_viability: Viability Assessment in the Tox21 HCT-116 p53 Agonism Beta-lactamase Assay, Phase 3 (AID 2283593);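 also: cells exposed to compound for 16 h before reading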
Procedure, shortened: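 HCT-116 cells (4000/well) rested 5 h at 37C, then got DMSO compounds by pin tool (217-fold dilution) for 16 h at 37C, 5% CO2. After the bla read, CellTiter-Glo was added and luminescence read at 30 min, room temperature.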

[3] = target: Cellular tumor antigen p53 (Homo sapiens) (UniProt P04637); test: TOX21_p53_BLA_p3_ratio: Tox21 HCT-116 p53 Agonism Beta-lactamase Assay, Ratio, Phase 3 (AID 2283596)
Procedure, shortened: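 Cells were seeded at 4000/well, rested 5 h at 37C, then dosed with DMSO compound solutions (217-fold dilution) for 16 h. CCF4-AM substrate was loaded for 2 h at room temperature, and the 460/530 nm emission ratio was fitted for gain of signal versus DMSO.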

[4] = TOX21_p53_BLA_p4_viability: Viability Assessment in the Tox21 HCT-116 p53 Agonism Beta-lactamase Assay, Phase 4 (AID 2283597);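 also: hits lower the luminescence signal meaning cytotoxicity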
Procedure, shortened: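 Cytotoxicity was inferred from loss of CellTiter-Glo luminescence. HCT116 cells had been dosed with compounds after 5 h plating, incubated 16 h at 37C and 5% CO2, and exposed to the CCF4-AM substrate for 2 h.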

[5] = target: Cellular tumor antigen p53 (Homo sapiens) (UniProt P04637); test: TOX21_p53_BLA_p5_ratio: Tox21 HCT-116 p53 Agonism Beta-lactamase Assay, Ratio, Phase 5 (AID 2283599)
Procedure, shortened: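 HCT-116 cells carrying a p53-inducible beta-lactamase reporter were seeded at 4000 cells/well and dosed after 5 h with compound in DMSO (217-fold dilution). After 16 h at 37C, CCF4-AM substrate was added for 2 h, and the 460/530 nm emission ratio was scored as gain-of-signal versus DMSO.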

[6] = target: Cellular tumor antigen p53 (Homo sapiens) (UniProt P04637); test: TOX21_p53_BLA_p4_ratio: Tox21 HCT-116 p53 Agonism Beta-lactamase Assay, Ratio, Phase 4 (AID 2283601)
Procedure, shortened: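 HCT116 cells carrying an inducible beta-lactamase reporter were plated at 4000 cells/well, rested 5 h, then exposed to compounds in DMSO (217-fold dilution) for 16 h at 37C. CCF4-AM substrate was loaded 2 h at room temperature; 460/530 nm emission ratio scored gain-of-signal versus DMSO.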

[7] = TOX21_p53_BLA_p5_viability: Viability Assessment in the Tox21 HCT-116 p53 Agonism Beta-lactamase Assay, Phase 5 (AID 2283600)
Procedure, shortened: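 Luciferase-coupled ATP quantitation of cells treated for 16 h (37C, 5% CO2) with test chemicals delivered in DMSO via a 217-fold dilution; 4000 cells/well; reagent incubated 30 min at room temperature before luminescence reading.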

Measured: outcome

Cellular tumor antigen p53 (Homo sapiens), sequence (P04637 whole entry, looked up): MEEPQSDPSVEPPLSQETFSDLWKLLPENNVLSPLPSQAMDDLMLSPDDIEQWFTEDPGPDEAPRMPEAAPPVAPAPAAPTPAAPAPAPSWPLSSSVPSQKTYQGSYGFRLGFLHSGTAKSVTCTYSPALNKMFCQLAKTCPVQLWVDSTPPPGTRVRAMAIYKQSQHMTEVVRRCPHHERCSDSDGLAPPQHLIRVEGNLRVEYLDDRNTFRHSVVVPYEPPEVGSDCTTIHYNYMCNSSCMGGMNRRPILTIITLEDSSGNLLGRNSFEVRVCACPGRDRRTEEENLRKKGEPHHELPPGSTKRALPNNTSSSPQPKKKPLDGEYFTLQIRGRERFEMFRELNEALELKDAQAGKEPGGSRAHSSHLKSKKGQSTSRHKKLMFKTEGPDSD

NC(Cc1ccc(F)cc1)C(=O)O (stereo unspecified)
inactive: [1] | [2] | [3] | [4] | [5] | [6]

CN1[C@@H]2CC[C@H]1CC(OC(c1ccccc1)c1ccccc1)C2 (stereo partly specified)
inactive: [1] | [2] | [3] | [4] | [7] | [6]

O=P(O)(O)OP(=O)(O)O
inactive: [1] | [2] | [3] | [4] | [7] | [6]

O=C(O)Cc1ccc(CCNS(=O)(=O)c2ccc(Cl)cc2)cc1
inactive: [1] | [2] | [3] | [4] | [7] | [6]

COC(=O)CCc1ccc(OCC(O)CNC(C)C)cc1 (stereo unspecified)
inactive: [1] | [2] | [3] | [4] | [7]

COc1cc(NS(=O)(=O)c2ccc(N)cc2)nc(C)n1
inactive: [1] | [2] | [3] | [4] | [7]

Clc1cc(Cl)cc(Cl)c1
inactive: [1] | [2] | [3] | [4] | [7] | [6]

Cn1cc(NC(=O)c2cc(NC(=O)c3cc(NC=O)cn3C)cn2C)cc1C(=O)NCCC(=N)N
inactive: [1] | [2] | [3] | [4] | [5] | [6]
